A selection: hits, their analogues and other compounds. The true share with any hit is near 18%.
DT40 TDP1 no CPT – qHTS for Inhibitors of human tyrosyl-DNA phosphodiesterase 1 (TDP1): qHTS in cells in absence of CPT | 420,000 compounds, 15% hits | Potency, µM (highest dose often 46.2 µM), for inactives: top-dose activity change, negative = growth inhibition, most hits filed as inhibitors | DT40 Tdp1-/- hTDP1 cells, no CPT, ATP luminescence, 48 h; note: potency is the fitted concentration of half-maximal effect; nearly all actives have a fitted effect of over 55% in size
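Luminescent ATP content (CellTiter-Glo) served as the growth readout. Knockout chicken DT40 cells expressing human TDP1 were exposed to compounds without camptothecin for a minimum 48 hr at 37 °C.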
VP16 counter – VP16 counterscreen qHTS for inhibitors of ROR gamma transcriptional activity; Potency, µM (series often up to 53.6 µM), for the others: at the highest dose activity, negative = inhibition, actives largely listed as inhibitors; 310,000 compounds, 3.5% hits; Drosophila S2 Gal4-VP16 UAS-luciferase, luminescence, 20 h; AID 2546, 2010;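 note: Gal4-VP16 expression switched on by copper sulfate through the metallothionein promoter; potency is the fitted concentration of half-maximal effect; nearly all actives have a fitted effect of over 50% in size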
RORg inh – qHTS for inhibitors of ROR gamma transcriptional activity. Drosophila S2 Gal4-RORgamma UAS-luciferase reporter, 20 h. 310,000 compounds, 5.4% hits. Nuclear receptor ROR-gamma (Mus musculus), P51450. Potency, µM (top dose mostly 53.6 µM), for inactives: at the top dose activity change, negative = inhibition, most hits filed as inhibitors; note: potency is the fitted concentration of half-maximal effect; nearly all actives have a fitted effect of over 60% in size
Target sequence (P51450 whole entry, looked up, the tested form may be a part): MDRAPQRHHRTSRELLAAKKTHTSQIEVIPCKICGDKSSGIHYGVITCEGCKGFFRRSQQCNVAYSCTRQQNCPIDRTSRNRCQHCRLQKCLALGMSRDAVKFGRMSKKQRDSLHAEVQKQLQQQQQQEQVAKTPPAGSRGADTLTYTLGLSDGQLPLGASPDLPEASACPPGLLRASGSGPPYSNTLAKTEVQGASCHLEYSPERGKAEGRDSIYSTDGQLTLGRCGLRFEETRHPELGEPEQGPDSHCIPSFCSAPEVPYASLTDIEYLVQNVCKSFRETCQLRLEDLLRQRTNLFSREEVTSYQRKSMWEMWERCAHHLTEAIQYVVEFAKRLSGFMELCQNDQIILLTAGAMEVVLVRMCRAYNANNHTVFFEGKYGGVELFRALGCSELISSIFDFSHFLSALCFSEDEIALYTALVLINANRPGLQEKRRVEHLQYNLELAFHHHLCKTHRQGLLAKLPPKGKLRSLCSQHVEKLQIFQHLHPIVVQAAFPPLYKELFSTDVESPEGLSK
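Read-out: Photinus luciferase luminescence; inhibitors lower reporter signal. Insect Schneider cells with Gal4-ROR gamma fusion under metallothionein promoter, UAS reporter; 700 uM final copper sulfate induction, 20 hr, ambient temperature.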
LDHA inh – qHTS assay for inhibitors of human lactate dehydrogenase. L-lactate dehydrogenase A chain (Homo sapiens), P00338. AID 1347041, 2019. purified LDHA, NADH/diaphorase-resazurin fluorescence; hits give low values. activity change, % (values are at about 110 or 230 µM). 480,000 compounds, 0.15% hits; in the data active = activity change below about -30%; inconclusive = mostly about -25% to -30%;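 note: plate controls were DMSO wells for no effect and wells without enzyme for full effect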
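Human LDH5 (2 nM) was incubated with 0.06 mM NADH and 0.2 mM pyruvate for 5 min at room temperature in Tris pH 7.4. Remaining NADH was coupled through diaphorase/resazurin, and resorufin fluorescence was read at 0 and 20 min.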
IL1B secr inh – qHTS for Inhibitors of Inflammasome Signaling: IL-1-beta AlphaLISA Primary Screen; activity change, % at 57.5 µM; THP-1 LPS/ATP IL-1B secretion, AlphaLISA, 16 h; hits give low values; 360,000 compounds, 4.7% hits; in the data active = activity change below about -50%; inconclusive = mostly about -30% to -49%
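Secreted IL-1B measured by AlphaLISA bead assay after 16 h compound exposure of THP-1 cells; compounds (final up to 57.5 uM) added 1 h before LPS (250 ng/mL) and ATP (1.25 mM) stimulation; lower signal means less secretion.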
TDP1 cell CPT – qHTS for Inhibitors of human tyrosyl-DNA phosphodiesterase 1 (TDP1): qHTS in cells in presence of CPT. chicken DT40 Tdp1-/-;hTDP1 cells + 20 nM CPT, ATP luminescence, 48 h. Potency, µM (titrated, usually from 46.2 µM), for inactives: top-dose activity change, negative = growth inhibition, hits mostly inhibitors. 420,000 compounds, 12% hits; note: potency is the fitted concentration of half-maximal effect; nearly all actives have a fitted effect of over 55% in size
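Chicken DT40 Tdp1-/- cells stably complemented with human TDP1 were seeded at 400 cells/well in medium containing 20 nM camptothecin, exposed to pin-transferred compounds, and grown at 37 °C for at least 48 hr. Viability was read as ATP luminescence.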
Starred values were filed as active, the others as inactive; ? = inconclusive; . = no result given; [ ] = dose if it differs, or a comment. Unless noted, calls come from the whole dose curve; as a rule, active = well fitted curve in the direction sought with a large enough effect; inconclusive = small, poorly fitted or top-dose-only effect, or another doubt; inactive = no such curve, though single readings can be large; an effect the other way counts as inactive or inconclusive. Unless noted, % is set by controls: 0 for no effect and ±100 for the full control effect.

SMILES | DT40 TDP1 no CPT | VP16 counter | RORg inh | LDHA inh | IL1B secr inh | TDP1 cell CPT
CCOC(=O)C1CCN(C(=O)c2ccc3c(c2)sc2nc(-c4ccc(OC)cc4)cn23)CC1 | 23µM* | . | . | 4 | . | 23µM*
O=S(CCO)CCO | . | . | . | 1 | . | .
O=C(NCc1ccc(Cl)cc1)C1CCN(S(=O)(=O)c2ccc(N3CCCC3=O)cc2)CC1 | ? | -12% | -1% | -19 | -9 | 10µM*
COc1cc2[nH]c(=O)n(CCCCCC(=O)N3CCN(c4ccccc4)CC3)c(=O)c2cc1OC | 16µM* | . | 32%[0.365 µM] | 4 | -14 | 21µM*
CCOC(=O)c1c(NC(=O)CCNCc2ccco2)sc2c1CCC2 | ? | -11% | -6% | -13 | -69* | ?
O=C(NCC1CCN(Cc2cccc(Cl)c2)CC1)c1cc2ccc3cccnc3c2[nH]1 | ? | . | . | -1 | . | -30%
Cc1cc(C)n(CC(=O)N/N=C/c2cccs2)n1 | -8% | ? | -7% | -4 | -1 | 22%
CC(C)CN(C(=O)CN(C)CC(=O)Nc1ccc(Cl)c(C(F)(F)F)c1)c1c(N)n(CC(C)C)c(=O)[nH]c1=O | 18µM* | . | . | -4 | -66* | ?
O=C(c1cc(-c2ccccn2)nc2ccc(Br)cc12)N1CCN(S(=O)(=O)c2ccccc2)CC1 | ? | 1% | -3% | -10 | 50 | ?
Cc1ccc(-c2cc(C(=O)N3CCN(c4ccc(F)cc4)CC3)c3ccccc3n2)o1 | 29µM* | -1% | ? | 0 | -4 | ?
O=C(CSc1ccc2c(c1)OCCCO2)Nc1cccc2ccccc12 | . | . | . | -16 | . | .
Cc1nc(N2CCCC2)cc(N2CCN(C(=O)c3ccc(C(F)(F)F)cc3)CC2)n1 | . | . | . | 1 | . | .
COc1ccccc1OC(=O)COc1c(C)cc(Br)cc1Cl | . | . | . | 4 | . | .
O=S(=O)(Cc1ccccc1)Nc1cc(F)cc(F)c1 | . | . | . | 7 | . | .
O=C(Nc1cccc(-c2ccc(F)cc2)c1)C1CCCN(Cc2cccnc2)C1 (stereo unspecified) | ? | 6% | 11% | 0 | ? | ?
CCOC(=O)N1CCN(C(=O)c2ccc(-n3c(C)ccc3C)cc2)CC1 | 15µM* | 1% | 22% | -3 | ? | ?
Cc1nn(CC(=O)Nc2ccc(I)cc2)c(=O)c2ccccc12 | . | . | . | 14 | . | .
CC(C)CC(COCc1ccc(F)cc1)N1CCN(C(=O)c2cccc(C(F)(F)F)c2)CCC1=O (stereo unspecified) | ? | 4% | 58% | 4 | -9 | ?
Cc1ccccc1-n1nc(CO)c(C(=O)NCC(c2ccccc2)c2ccccc2)n1 | 21µM* | . | . | -3 | . | ?
COc1ccc(OC)c(NC(=O)C2CCCN(c3ccc4nncn4n3)C2)c1 (stereo unspecified) | . | . | . | 10 | . | .
O=C(Nc1nnc(-c2ccncc2)s1)Nc1ccc(Cl)cc1Cl | . | . | . | 0 | . | .
CC(C)NC(=O)C(C)Sc1nnc(NC2CC2)s1 (stereo unspecified) | . | . | . | 3 | . | .
COc1cccc(S(=O)(=O)N(C)C[C@@H]2Oc3cc(Br)ccc3S(=O)(=O)N([C@@H](C)CO)C[C@@H]2C)c1 | 26µM* | . | . | 0 | -11 | ?
CCc1c(C)nc2ncnn2c1N1CCCC(C(=O)NCCc2ccccc2)C1 (stereo unspecified) | 21µM* | -23% | ? | -6 | 9 | ?
CC(C)(C)C(=O)OCCNc1nc(-c2ccccc2)nc2ccccc12 | 21µM* | -11% | ? | 2 | -54* | ?
SMILES | DT40 TDP1 no CPT | VP16 counter | RORg inh | LDHA inh | IL1B secr inh | TDP1 cell CPT
O=C(Nc1ccc(Br)cc1)c1nc2ccccc2nc1N1CCCCC1 | . | . | . | 0 | . | .
Cc1ccc(Cl)cc1-c1cc(C(=O)Nc2ccc(F)cc2)[nH]n1 | 21µM* | . | . | -9 | -60* | 23µM*
Cc1ccc(NC(=S)NCCc2ccc(F)cc2)c(C)c1 | ? | 5µM* | 4.5µM* | -1 | -13 | -9%
CC1=C(C(=O)OC(C)C)C2(O)C(=O)c3ccccc3C2(O)N1 (stereo unspecified) | -24% | 9% | 38% | 2 | -13 | -30%
CCOC(=O)C1(Cc2ccccc2C)CCCN(C(=O)CCc2cccnc2)C1 (stereo unspecified) | ? | ? | 0% | -7 | 13 | 16µM*
CC(=O)c1cccc(NC(=O)C(C)Sc2nc3ccc(Cl)cc3c(=O)n2CC(C)C)c1 (stereo unspecified) | . | . | . | 3 | . | .
COc1cc(CN2CCN(C(O)(c3ccccc3)c3ccccc3)CC2)cc(OC)c1OC | 15µM* | 6% | -36% | -2 | -69* | ?
O=C1c2cccc3cccc(c23)C(=O)N1Cc1cccnc1 | ? | 12% | 2% | 2 | 24 | 1%
CCCS/C(N)=N/N=C/c1ccccc1O | 18µM* | 1.4µM* | 0.63µM* | 0 | ? | ?
O=C(NCc1ccc(F)cc1)c1cc(C2CCCCN2C(=O)c2ccc(Cl)cc2)on1 (stereo unspecified) | 15µM* | . | . | -7 | 0 | ?
CCc1cc(SC#N)cc(CC)c1N | . | . | . | 1 | . | .
O/C(=C\c1ccc2ccccc2n1)c1ccc(O)cc1O | -21% | 8.9µM* | 2.8µM* | -7 | -1 | 12%
CCOC(=O)C[C@H]1c2ccccc2S(=O)(=O)N1Cc1cc(OC)c(OC)c(OC)c1 | 10µM* | . | . | -15 | 0 | 15µM*
CC(C)c1nc2oc3c(NCCN(C)C)ncnc3c2c2c1COC(C)(C)C2 | . | . | . | 24 | . | .
O=C(/C=C/c1ccccc1)c1cc2cc(Br)ccc2oc1=O | . | . | . | 2 | . | .
O=c1c2cc(Cl)cc(Cl)c2ncn1Cc1ccc(F)cc1Cl | . | . | . | -1 | . | .
Cc1ccc2nc(N(CCN(C)C)C(=O)/C=C/c3cccs3)sc2c1 | 16µM* | ? | -9% | -4 | ? | ?
COc1ccccc1NC(=O)C(C)Sc1nc2ccccc2nc1C (stereo unspecified) | . | . | . | 6 | . | .
CCn1c(N2CCN(C(=S)NC)CC2)nc2ccccc21 | 1% | 0% | 2% | -9 | -7 | -24%
CCC1CN(C(=O)N2CCC(C(=O)NCc3cccc(F)c3)CC2)c2cc(C)ccc2O1 (stereo unspecified) | 16µM* | . | . | -2 | . | 21µM*
CCOc1ccc(NC(=O)/C(C#N)=C\c2ccc(-c3ccc(Cl)cc3)o2)cc1 | 10µM* | . | . | -16 | . | ?

Screening data deposited in PubChem by National Center for Advancing Translational Sciences (NCATS).
